Source: PMC4336329 (PLoS ONE, 2015)
In all, about 310,000 compounds went through this assay and about 14,000 (4.5%) showed an effect of 50% or more. Effects have a minus sign here. The list comes from a sample in which strong results are over-represented; it also holds similar structures and randomly drawn compounds.

The compounds below were run against human ether-à-go-go-related gene (hERG) potassium channel (human, UniProt Q12809) (assay: primary screen, population patch clamp on CHO cells stably expressing hERG; higher = less effect of the substance).
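Also: peak tail current of the secondary pulse compared with the same well before compound.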

Chain of human ether-à-go-go-related gene (hERG) potassium channel (Q12809 whole entry, looked up): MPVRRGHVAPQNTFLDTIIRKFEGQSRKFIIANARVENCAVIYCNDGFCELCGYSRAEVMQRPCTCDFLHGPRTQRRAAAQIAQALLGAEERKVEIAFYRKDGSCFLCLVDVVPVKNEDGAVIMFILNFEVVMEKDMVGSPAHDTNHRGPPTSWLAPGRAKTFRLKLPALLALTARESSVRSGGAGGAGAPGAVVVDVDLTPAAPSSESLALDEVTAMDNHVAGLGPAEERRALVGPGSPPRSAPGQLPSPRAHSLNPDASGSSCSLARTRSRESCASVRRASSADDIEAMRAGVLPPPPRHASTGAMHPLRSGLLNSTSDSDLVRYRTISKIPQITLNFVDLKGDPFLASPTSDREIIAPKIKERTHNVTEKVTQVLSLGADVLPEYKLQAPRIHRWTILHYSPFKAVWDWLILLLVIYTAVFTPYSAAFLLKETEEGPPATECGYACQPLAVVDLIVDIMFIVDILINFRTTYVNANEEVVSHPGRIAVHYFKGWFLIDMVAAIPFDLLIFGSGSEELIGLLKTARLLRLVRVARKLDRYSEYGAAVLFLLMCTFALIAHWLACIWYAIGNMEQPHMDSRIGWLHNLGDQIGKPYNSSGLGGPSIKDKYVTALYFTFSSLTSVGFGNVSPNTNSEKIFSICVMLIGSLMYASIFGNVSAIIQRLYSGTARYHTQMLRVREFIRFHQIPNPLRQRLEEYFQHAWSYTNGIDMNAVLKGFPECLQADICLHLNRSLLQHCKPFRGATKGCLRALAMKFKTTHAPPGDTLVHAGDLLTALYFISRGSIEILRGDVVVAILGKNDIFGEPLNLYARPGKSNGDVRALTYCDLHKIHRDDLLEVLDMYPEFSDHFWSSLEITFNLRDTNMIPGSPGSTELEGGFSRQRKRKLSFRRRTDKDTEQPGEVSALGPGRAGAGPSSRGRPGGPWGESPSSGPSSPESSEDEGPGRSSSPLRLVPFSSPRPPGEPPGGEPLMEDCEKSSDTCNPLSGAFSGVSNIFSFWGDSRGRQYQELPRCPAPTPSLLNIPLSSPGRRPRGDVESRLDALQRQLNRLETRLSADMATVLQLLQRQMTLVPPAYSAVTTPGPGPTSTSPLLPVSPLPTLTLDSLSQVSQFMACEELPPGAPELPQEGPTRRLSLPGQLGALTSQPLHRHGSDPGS

Compound	hERG current change (%, negative = inhibition) at 10uM [%]
CCOc1ccc(-n2cnnn2)cc1S(=O)(=O)Nc1c(C)cccc1C	-19.4
COc1cccc(C(=O)Nc2cccc(-c3nnc(-c4ccccc4)o3)c2)c1	-4.18
COc1ccc(-c2cn(Cc3ccc(C(N)=O)cc3)c(-c3ccncc3)n2)cc1	-60.1
COc1ccccc1N1CCN(CC(C)N(C(=O)C2CCCCC2)c2ccccn2)CC1 (centres unmarked)	-67.9
COc1cccc(CNC(=O)C2CCN(S(=O)(=O)c3ccc(-n4cnnn4)cc3)CC2)c1	-57.3
Nc1c(Cl)ncnc1NCC(O)CO (centres unmarked)	17.7
COc1ccc(N2CC(C(=O)Nc3nc4ccc(S(C)(=O)=O)cc4s3)CC2=O)cc1 (centres unmarked)	3.32
COc1ccc2[nH]c(=O)c(CN(CCN(C)C)C(=O)NCc3ccccc3)cc2c1	9.31
Cl.O=C(CNCCO)N1CCc2ccccc21	-5.27
CC1(C)CC(=O)C=C(N2CCNCC2)C1	14.9
O=C(CN1CCN(S(=O)(=O)c2ccc(Cl)cc2)CC1)NCC1(N2CCOCC2)CCCCC1	-39.3
Cc1cccc(N2CCN(C(=O)Cn3cnc4c3c(=O)n(C)c(=O)n4C)CC2)c1C	-26
COc1cc(CNCCCCO)ccc1OCc1ccccc1F.Cl	-14.2
CCOc1ccc(NC(=O)c2ccccc2NC(=O)CN2CCN(C(C)=O)CC2)cc1	-3.2
CCCCn1c(=O)c(C(=O)Nc2ccccc2S(N)(=O)=O)c(O)c2ccccc21	-12.3
COc1ccc(C(=O)NC(=S)NCc2ccccc2)cc1	-0.211
Cc1cc(C)cc(NC(=S)NCC2CCN(C(C)c3ccccc3)C2)c1 (centres unmarked)	-63.3
O=c1[nH]nc(C(F)(F)F)c2nnn(Cc3ccccc3Cl)c12	14.1
CN(C)C(C(=O)NC1CCCCC1)c1ccc(Cl)cc1 (centres unmarked)	4.27
Cc1sc2ncnc(SCC(=O)N3CCN(C(=O)c4ccco4)CC3)c2c1C	-70.1
COC(=O)c1sc(NC(=O)CSc2nnc(Cn3nnc4ccccc43)n2C)nc1C	23.9
CCOc1ccc(NC(=O)c2cc([N+](=O)[O-])ccc2N2CCOCC2)cc1	-55.5
Brc1ccc2ncnc(NCc3ccco3)c2c1	-39.5
COc1ccc(NC(=O)CN2CCN(CC#N)CC2)cc1	-75.6
CC(=O)c1cc(CN2CCN(CCc3ccccc3)C(CCO)C2)cs1 (centres unmarked)	-54.4
Cc1ccc(SCC2=NNC(=O)C2)cc1	-3.78

Compound	hERG current change (%, negative = inhibition) at 10uM [%]
COC(=O)C1C(O)=C(C=NCc2ccccc2)C(=O)CC1(C)C (centres unmarked)	-5.13
OC(CN=c1sc2ccccc2n1CC(O)COc1ccccc1)COc1ccccc1 (centres unmarked)	-1.46
Cc1ccc2oc(=O)c3cnn(CC(=O)N(CCCN4CCOCC4)Cc4ccco4)c3c2c1	-57.5
Cc1ccc(S(=O)(=O)N(C)CC(=O)OCC(=O)c2c(N)n(C)c(=O)n(C)c2=O)cc1	-47.1
CCOC(=O)C1(CCOc2ccccc2)CCN(Cc2ccc(C)s2)CC1	-89.8
Cc1ccc(NC(=O)Cn2cnc3cc([N+](=O)[O-])ccc3c2=O)c(Cl)c1	16.4
CCC(C)(C)n1nnnc1C(c1ccccc1OC)N1CCN(C(=O)c2ccco2)CC1 (centres unmarked)	-32.6
CC(OC(=O)CSc1ccc([N+](=O)[O-])cc1)C(=O)NC1CC1 (centres unmarked)	-14.7
O=C(NCc1cccc(Br)c1)c1cc(-c2ccccc2)nn1CC1CC(c2cccc([N+](=O)[O-])c2)=NO1 (centres unmarked)	-0.929
C=CCn1c(=N)n(CC(O)c2ccco2)c2ccccc21.Cl (centres unmarked)	-23.1
CCc1ccccc1NC(=O)COc1ccc2c(=O)c(Oc3cc(C)ccc3C)coc2c1	10.5
COC(=O)c1ccc(C(=O)OC)c(NC(=S)N2CCN(c3ccccc3F)CC2)c1	-52.9
O=C(CSc1nc2ccc([N+](=O)[O-])cc2s1)NC1CCS(=O)(=O)C1 (centres unmarked)	-5.62
O=C(/C(=C/O)N=Nc1ccccc1)c1ccncc1	-12.1
COc1ccc(CC(=O)Nc2nc3ccccc3s2)cc1S(=O)(=O)N1CCOCC1	-65.9
COC(=O)CCCC(=O)N1CCCC(C(=O)c2ccccc2SC)C1 (centres unmarked)	-8.08
CC1CN(C(=O)/C(C#N)=C2\N=C(NC(=O)c3ccc(F)cc3)c3ccccc32)CC(C)O1 (centres unmarked)	14.1
NC(=O)CCn1cnc2ccccc21	6.28
COc1ccc(C(=S)N2CCCC2)cc1OC	2.36
CC(C(N)=O)N1CC(c2ccc(Cl)cc2)CC1=O (centres unmarked)	-10.8
COc1ccc(N(CC(=O)Nc2ccc(F)cc2F)S(=O)(=O)c2c(C)nn(C)c2C)cc1	-12.4
CCOC(=O)c1oc2ccccc2c1CN1CCN(C)CC1.Cl	-61.5
COc1ccccc1NC(=O)CC1C(=O)Nc2c1c(=O)n(C)c(=O)n2C (centres unmarked)	4.88
Cc1cc(=O)oc(C)c1C(=O)NCCNC(=O)c1c(C)cc(=O)oc1C	3.85
CC(=O)c1cccc(CN2CCN(Cc3ccc(C)cc3)C(CCO)C2)c1 (centres unmarked)	-69
O=C(O)C1C2C=CC(C2)C1C(=O)NCc1cccs1 (centres unmarked)	9.44

Compound	hERG current change (%, negative = inhibition) at 10uM [%]
CCOC(=O)C1(Cc2ccccc2)CCN(Cc2ccc(C)s2)CC1	-46
CCCN1Cc2cccc(C(=O)NC(CC(=O)OCC)c3ccc(C)cc3)c2C1=O (centres unmarked)	-81.7
O[C@@H]1CN(Cc2ccc(-n3cccn3)cc2)CC[C@H]1N1CCN(c2ccccc2F)CC1	-67.5
O=[N+]([O-])c1cccc(CSc2nc3ccccc3[nH]2)c1	-15.6
Cc1ccc2c(c1)c1nnc(SCC(=O)Nc3ccc(N(C)C)cc3)nc1n2CC(=O)O	6
Cc1cc(C(=O)CCl)c(C)n1Cc1ccco1	3.06
COC(=O)c1ccc(NC(=O)CCN2CCN(CCC(=O)Nc3ccc(C(=O)OC)cc3)CC2)cc1	-15.4
CC(=O)N1CCN(c2ccccc2NC(=O)c2ccc(Br)o2)CC1	-54.4
Cc1ccc(-n2cc(-c3ccccc3)c3c(=O)[nH]cnc32)cc1	8.89
CCCc1cc(=O)oc2cc(OC(C)C(=O)NCCCn3ccnc3)ccc12 (centres unmarked)	-42.1
CCOc1ccc(CC(=O)N2CCN=C2SCc2ccc([N+](=O)[O-])cc2)cc1	5.05
OCC[C@H]1C[C@H](O)[C@@H](O)[C@]2(CCc3ccccc3O2)O1	6.41
COc1ccc(-c2cc(=Nc3ccc(C)cc3)c3ccccc3o2)cc1	5.87
Cc1c(C(=O)NCc2ccccn2)sc2nc(-c3ccccc3)cn12	-18.6
CCc1nnc(NC(=O)CSc2nnc(COc3ccccc3C)o2)s1	15.2
O=C(Nc1nccs1)C(c1ccccc1)N1CCCC1 (centres unmarked)	-7.89
CC(=O)Nc1ccc(NC(=O)c2cc(=O)c3cc(C)c(C)cc3o2)cc1	24.6
COc1cccc(CNC(=O)COc2cccc(-n3cnnn3)c2)c1	-18.9
Cc1cccc(NS(=O)(=O)c2ccc3[nH]c(=O)[nH]c3c2)c1C	13.7
CN(C)CCOC(=O)C12CC3(C)CC(C)(CC(C)(C3)C1)C2.Cl	-7.13
Cc1ccccc1NC(=O)N1CCN(c2ncccn2)CC1	4.15
Cc1ccc(C(=O)Nc2ccc3c(c2)CCC3)cc1	14.7
O=C(NCC(c1ccco1)N1CCc2ccccc2C1)c1ccc(Cl)cc1 (centres unmarked)	-47.8
Cc1noc(/C=C/c2cccs2)c1S(=O)(=O)N1CCC(C(=O)NCCCN2CCCC(C)C2)CC1 (centres unmarked)	-44.5
O=C(NCc1ccco1)c1sc2ccccc2c1Cl	-9.84
COc1ccc(Cn2c(=S)[nH]c3cc(OC)c(OC)cc3c2=O)cc1	20.4

Compound	hERG current change (%, negative = inhibition) at 10uM [%]
O=c1c2[nH]c3ccccc3c2ncn1CCCn1ccnc1	-41.8
N#Cc1ccc(CN2CCN(C(=O)c3ccccc3)CC2)c(Cl)c1	-33.2
Br.O=C(N=c1nc2ccccn2s1)c1ccccc1	14.1
CCN1CCN(C(=O)c2ccc3nc(-c4ccccc4)c(-c4ccccc4)nc3c2)CC1	-17.4
COc1ccc([C@H]2CC(=O)C=C(c3cccc(C(F)(F)F)c3)C2)cc1	-14.4
COc1cc(/C=N/NC(=O)CCOc2ccccc2C)cc(Br)c1O	-16.4
CCCn1c(NC(=O)c2ccc(C)cc2)nc2ccccc21	-22.8
N#CCCn1cc(C(=O)Nc2ccc(C(=O)O)cc2)c(-c2ccc([N+](=O)[O-])cc2)n1	23.2
O=c1oc2ccccc2cc1-c1cn2cccnc2n1	1.91
CCn1ncc(CN2CCN(Cc3ccc(OC)c(C)c3C)C(CCO)C2)c1C (centres unmarked)	-19.9
CCOC(=O)C1(Cc2cccc(OC)c2)CCN(Cc2csc(C(C)=O)c2)CC1	-41.1
Cc1ccc2cc(CN(Cc3ccco3)S(=O)(=O)c3c(C)ccc4nsnc34)c(=O)[nH]c2c1	2.82
COc1ccc(N(CC(=O)N2CCc3ccccc3C2)S(=O)(=O)c2ccccc2)cc1	-32.1
CCCn1c(SCc2ccc(Cl)cc2)nc2c1c(=O)[nH]c(=O)n2C	0.36
COc1ccc(C(=O)Nc2cccc(NC(=O)c3cccs3)c2)cc1OC	8.5
COCCCn1c(=N)c(C(=O)NCc2ccc3c(c2)OCO3)cc2c(=O)n3ccccc3nc21	-83.5
O=C1CCN(C(=O)Nc2cccc(Cl)c2)N1	14.1
CCCN(CCC)CCCNC(=O)Cn1cnc2sc(C)c(S(=O)(=O)N3CCCCC3)c2c1=O	9.2
CCCNC(=O)C(Cc1ccc(C(F)(F)F)cc1)NC(=O)c1ccc2ccccc2n1 (centres unmarked)	14
COc1ccc(C(CNC(=O)COc2ccccc2C)N2CCCC2)cc1 (centres unmarked)	-40.8
Cc1ccc(NC(=O)COc2ccccc2C(=O)NCc2ccccc2)cc1	-31.1
O=C(c1cnn2c(C(F)F)cc(-c3ccccc3)nc12)N1CCCc2ccccc21	-3.45
CC(NC(=O)C(=O)N1CCOCC1)C(c1cccs1)N1CCN(c2ccccc2)CC1 (centres unmarked)	8.31
